Compound activity deposited in PubChem by several laboratories.
An excerpt weighted towards active compounds, which were near 0.77% of everything screened.
Mtb bLac sens: beta-lactam sensitization of Mtb H37Rv; M. tuberculosis H37Rv growth with meropenem, percent inhibition; inhibition, % at 25 µM; 0.27% of 330,000 active;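 also: growth measured after seven days incubation then overnight dye step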
Mtb hypoxia inh: inhibitors of hypoxia-regulated fluorescent reporter in Mycobacterium tuberculosis | M. tuberculosis hypoxia-regulated fluorescent reporter, fluorescence | fluorescence inhibition, % (concentration not given with the values) | 0.1% of 300,000 active; in the data active = fluorescence inhibition mostly above about 23%, no sharp cut-off; inactive = mostly below about 17%
RecA splice inh: Mtb RecA intein splicing inhibition | cell-free RecA intein splicing, fluorescence | 0.75% of 290,000 active | AID 2221 | inhibition, % (test concentration not listed) | P9WHJ3; in the data active = inhibition above about 30%
UGM FP inh: inhibitors of M. tuberculosis UDP-galactopyranose mutase | purified UGM, fluorescence polarization probe displacement | 0.06% of 320,000 active | inhibition, % at 10 µM | P9WIQ1; in the data active = inhibition above about 10%, passing the limit was not always enough
Rv3671c inh: Rv3671c (M. tuberculosis) protease inhibition. P9WHR9. inhibition, % at 5.96 µM. 0.048% of 320,000 active; in the data active = inhibition above about 38%;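 also: extracellular domain of Rv3671c used as enzyme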
Target sequence (P9WHR9 whole entry, looked up, the tested form may be a part): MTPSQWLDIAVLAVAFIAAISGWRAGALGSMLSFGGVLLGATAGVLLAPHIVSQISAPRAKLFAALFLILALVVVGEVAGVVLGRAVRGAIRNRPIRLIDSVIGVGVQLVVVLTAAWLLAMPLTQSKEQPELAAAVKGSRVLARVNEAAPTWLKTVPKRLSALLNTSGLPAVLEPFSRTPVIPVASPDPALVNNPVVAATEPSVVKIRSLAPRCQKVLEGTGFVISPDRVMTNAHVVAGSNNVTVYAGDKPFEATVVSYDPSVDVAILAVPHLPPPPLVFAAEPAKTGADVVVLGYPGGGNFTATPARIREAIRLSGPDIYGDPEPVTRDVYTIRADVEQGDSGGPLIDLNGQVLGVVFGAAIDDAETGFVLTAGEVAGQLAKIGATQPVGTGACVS
GFP chromo cs: counter-screen: blocks GFP chromophore formation | 83% of 2,100 active | shares compounds with RecA splice inh | cell-free GFP chromophore formation, fluorescence | EC50, µM
Of the large screens only hits and unclear results are named; the others gave an inactive call (follow-up assays come after a bar, where shown). Unless noted, no rule for the calls is given here.

CCOC(=O)CCS(=O)(=O)c1nc(-c2ccccc2)cc(C(F)(F)F)n1	RecA splice inh 78 (no result: Mtb hypoxia inh) | GFP chromo cs 7.2
COC(=O)C(O)(c1c(C)[nH]n(-c2ccccc2)c1=O)C(F)(F)F (configuration not stated)	RecA splice inh 92 (no result: Mtb hypoxia inh) | GFP chromo cs 7.5
CN(C)c1ncc(C2=C(Cl)C(=O)C(N3CCCC3)=C(Cl)C2=O)s1	RecA splice inh 60 | GFP chromo cs 4.4
FC(F)(F)c1nnc(-c2ccccc2)nc1Oc1ccc(Cl)cc1Cl	RecA splice inh 61.2 (no result: Mtb hypoxia inh) | GFP chromo cs 0.452
CCCCn1c(NC(=O)c2ccco2)c(C(=O)OCC)c2nc3ccccc3nc21	none
COc1cc2c(cc1OC)C1(Nc3c-2c(Cc2ccccc2)nn3-c2ccccc2)C(=O)Nc2ccccc21 (configuration not stated)	RecA splice inh 35 | GFP chromo cs inactive
CC1CN(C(C)CO)C(=O)c2cccc(NC(=O)Nc3ccc4c(c3)OCO4)c2OC1CN(C)Cc1ccc(-c2ccccc2)cc1 (configuration not stated)	none (no result: Mtb bLac sens, RecA splice inh, UGM FP inh, Rv3671c inh)
CCC(=O)Nc1ccc(N2CCCCC2)cc1	none
Cc1cccc(NC2=CC(=NS(=O)(=O)c3cccs3)c3ccccc3C2=O)c1	none (no result: Mtb bLac sens, RecA splice inh, UGM FP inh, Rv3671c inh)
CCC1=C(OC(=O)N(CC)CC)N2C(=O)OC(=NCCOC)[C@]2(Cc2ccccc2)C2C1=CCC1C(=O)N(CC(=O)OC)C(=O)C12 (some centres not stated)	none (no result: Mtb bLac sens, RecA splice inh, UGM FP inh, Rv3671c inh)
O=C(CSc1ncnc2c1nnn2-c1ccc(F)cc1)NCC1CCCO1 (configuration not stated)	RecA splice inh 38 | GFP chromo cs 8.9
CC1CN(C(C)CO)C(=O)c2cc(NC(=O)Nc3ccc4c(c3)OCO4)ccc2OC1CN(C)S(=O)(=O)c1cccs1 (configuration not stated)	none (no result: Mtb bLac sens, RecA splice inh, UGM FP inh, Rv3671c inh)
O=C1C2CCN(CC2)C1Cc1ccc2ccccc2c1O (configuration not stated)	none (no result: Mtb bLac sens, RecA splice inh, UGM FP inh, Rv3671c inh)
CCCCCn1c(N)c(C(=O)NCCN2CCOCC2)c2nc3ccccc3nc21	none (no result: Mtb hypoxia inh)
COc1ccc2[nH]c3c(Cl)ncnc3c2c1	RecA splice inh 76 | GFP chromo cs inactive
CCCCn1c(NS(=O)(=O)c2ccccc2)c(S(=O)(=O)c2ccc(C)cc2)c2nc3ccccc3nc21	RecA splice inh 75.9 | GFP chromo cs inconclusive
Cc1oc2cc(O)ccc2c(=O)c1-c1ccccc1	none
COCc1[nH]nc2c1C1(C(=O)Nc3ccc(F)cc31)C(C#N)=C(N)O2 (configuration not stated)	none (no result: Mtb hypoxia inh)
O=C(C=C1NC2(CCCC2)Cc2ccccc21)N1CCOCC1	none (no result: Mtb bLac sens, RecA splice inh, UGM FP inh, Rv3671c inh)
O=C(CCl)Nc1ccc(N=Nc2ccccc2)cc1	RecA splice inh 79 (no result: Mtb bLac sens, UGM FP inh, Rv3671c inh) | GFP chromo cs 30
Cc1[nH]n(-c2ccccc2)c(=O)c1C(c1cccc([N+](=O)[O-])c1)c1c(C)[nH]n(-c2ccccc2)c1=O	RecA splice inh 85 | GFP chromo cs 4.8
O=c1cc(N=Nc2ccc(Cl)cc2)[nH]c(=O)[nH]1	RecA splice inh 88 | GFP chromo cs inconclusive
C=CCN1C=C2C(=O)C(C)(OC(=O)c3cnc4ccccc4n3)C(=O)C=C2C=C1C=CCOC (configuration not stated)	none (no result: Mtb bLac sens, RecA splice inh, UGM FP inh, Rv3671c inh)
O=C(CCl)Nc1ccc(-c2ccccc2)cc1	RecA splice inh 75 (not shown: Mtb hypoxia inh) | GFP chromo cs 24
CCOC(=O)CS(=O)(=O)c1nc(-c2ccc(F)cc2)cc(C(F)(F)F)n1	RecA splice inh 74 (no result: Mtb hypoxia inh) | GFP chromo cs 6
Fc1ccc2[nH]c3c(Cl)ncnc3c2c1	none
COc1ccc(/C=C/C(=O)Nc2ccc(OC)nc2)cc1	none (no result: RecA splice inh)
CN1/C(=C\C=NO)C(C)(C)c2ccccc21	none (no result: Mtb bLac sens, RecA splice inh, UGM FP inh, Rv3671c inh)
COC(=O)Cc1[nH]nc2c1C1(CCSCC1)C(C#N)=C(N)O2	RecA splice inh 66 | GFP chromo cs 17
O=C(COC(=O)C1CC2CCCC(C1)C2=O)Nc1cccc(F)c1 (configuration not stated)	none (no result: RecA splice inh)
CCCCCCCCNC(=O)/C(C#N)=C/c1ccccc1[N+](=O)[O-]	RecA splice inh 42 | GFP chromo cs 12
CC(=O)c1cnc(N(C)C)s1	none (no result: Mtb hypoxia inh)
CC1Cc2ccccc2N1C(=O)CSc1nccc(=O)[nH]1 (configuration not stated)	none
Oc1[nH]c(=S)sc1C=C1N=c2ccccc2=N1	RecA splice inh 56.7 | GFP chromo cs inactive
O=C1C(Nc2ccc(O)cc2)=C/C(=N/S(=O)(=O)c2cccs2)c2ccccc21	RecA splice inh 96 (no result: Mtb bLac sens, Mtb hypoxia inh, UGM FP inh, Rv3671c inh) | GFP chromo cs 0.19
CCCCCn1c(N)c(C(=O)NCc2cccs2)c2nc3ccccc3nc21	RecA splice inh 82 | GFP chromo cs 3.2
CC(NC(=O)c1[nH]cnc1C(=O)Nc1ccon1)c1ccccc1 (configuration not stated)	none (no result: Mtb bLac sens, RecA splice inh, UGM FP inh, Rv3671c inh)
CC(=O)N1CCC2(CC1)C(C#N)=C(N)Oc1n[nH]c(C)c12	Mtb bLac sens inconclusive, RecA splice inh 78.6 | GFP chromo cs 14.9
FC(F)(F)c1cccc(Oc2nc(-c3ccccc3)nnc2C(F)(F)F)c1	RecA splice inh 57.8 | GFP chromo cs 1.46
CC(=O)c1c(Cl)nc2cccc3c2c1-c1ccccc1C3=O	RecA splice inh 33 (no result: Mtb hypoxia inh) | GFP chromo cs inactive
CCOC1OC(C(=O)N2CCN(Cc3ccc4c(c3)OCO4)CC2)=CC(C2CCCCC2)C1CCCO (configuration not stated)	none (no result: Mtb bLac sens, RecA splice inh, UGM FP inh, Rv3671c inh)
Cc1[nH]n(-c2ccccc2)c(=O)c1C(=O)Nc1ccccc1	none
O=C(Cn1c(=O)cnc2ccccc21)Nc1cccc(S(=O)(=O)N2CCCCC2)c1	none (no result: RecA splice inh)
CCOc1ccc(S(=O)(=O)NCc2cccnc2)cc1C	RecA splice inh 40 | GFP chromo cs inactive
CC(C)Cc1ccc([C@H](C)C(=O)O)cc1	none (no result: Mtb hypoxia inh)
CCc1nnc(N/N=C/c2cc(Br)c(O)cc2O)n1N	RecA splice inh 40 (no result: Mtb hypoxia inh) | GFP chromo cs 32
COC(=O)c1ccccc1Sc1ncnc2onc(C)c12	RecA splice inh 46
CCOC1OC(C(=O)Nc2ccccc2)=CC(c2ccc(C(F)(F)F)cc2)C1CCCO (configuration not stated)	none (no result: Mtb bLac sens, RecA splice inh, UGM FP inh, Rv3671c inh)
CCCCCn1c(NC(=O)c2ccco2)c(S(=O)(=O)c2ccc(C)cc2)c2nc3ccccc3nc21	RecA splice inh 80.0 | GFP chromo cs inactive
CCOC(=O)C(C#N)C(c1cccnc1)c1c(C)[nH][nH]c1=O (configuration not stated)	RecA splice inh 78 | GFP chromo cs 11
Cc1ccc(N(C(=O)CNC(=O)c2ccco2)C(C(=O)NC2CCCCC2)c2cccnc2)cc1C (configuration not stated)	none
COC(=O)CC=CC(C)C(C=NOCC(C)C(OCc1ccccc1)C(C)C)NS(=O)(=O)c1ccc(C)cc1 (configuration not stated)	none (no result: Mtb bLac sens, RecA splice inh, UGM FP inh, Rv3671c inh)
Cc1[nH]n(-c2ccccc2)c(=O)c1C(c1cccc([N+](=O)[O-])c1O)c1c(C)[nH]n(-c2ccccc2)c1=O	RecA splice inh 93 | GFP chromo cs 1.3
CCOc1ccc(S(=O)(=O)Nc2nc3ccccc3nc2-n2ccc(=NC(=O)c3cccs3)cc2)cc1	none
CC(C)(C)OC(=O)CC1CC=CCC(CC(=O)NC(CO)Cc2ccccc2)C(=O)NC(Cc2c[nH]c3ccccc23)COC1=O (configuration not stated)	none (no result: Mtb bLac sens, RecA splice inh, UGM FP inh, Rv3671c inh)
CCOC(=O)c1c(C(F)(F)F)cc(-c2ccc(F)cc2)nc1C	none
CC/C(=C/c1sc2ccc(C)cc2[n+]1CCO)SC	RecA splice inh 34
CC(=O)c1ccc(NC(=O)c2ccc([N+](=O)[O-])o2)cc1	Mtb hypoxia inh 73 (no result: Rv3671c inh)
